A selection: hits, their analogues and other compounds. The true share with any hit is near 5.7%.
rCAG RNA binder: binds r(CAG) RNA repeats | r(CAG) RNA repeat, TO-PRO-1 dye displacement fluorescence | inhibition, % at 3 µM | 1.3% of 370,000 active | AID 651821;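 active = inhibition above the plate cutoff, the mean of all test compounds on that plate plus 3 SD, cut at about 35% in these data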;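 also: 0% = DMSO alone and 100% = 100 µM mitoxantrone as full dye displacement; higher means more dye released from RNA so lower well fluorescence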
Myeloid diff 2: compounds promoting myeloid differentiation; AID 624256; 1% of 360,000 active; ER-HoxA9 myeloid progenitors, lysozyme-GFP differentiation, flow cytometry; calls only at 10 µM;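 active = normalized GFP-positive differentiation at or above the plate's own cutoff, the solvent-only control mean plus 3 SD; inconclusive = no clear call, values can overlap the other calls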;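 also: cells exposed to compound for four days before flow analysis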
FAS-TE inh: blocks the thioesterase domain of human fatty acid synthase; P49327; recombinant FAS-TE, OMFH fluorogenic substrate, fluorescence endpoint; inhibition, % at 15 µM; 0.67% of 360,000 active; AID 602261;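 active = compounds whose normalised, plate-corrected inhibition of enzyme fluorescence in the single-dose primary screen is 50% or more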;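 also: 0% = DMSO with enzyme and 100% = substrate without enzyme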
Target sequence (P49327 whole entry, looked up, the tested form may be a part): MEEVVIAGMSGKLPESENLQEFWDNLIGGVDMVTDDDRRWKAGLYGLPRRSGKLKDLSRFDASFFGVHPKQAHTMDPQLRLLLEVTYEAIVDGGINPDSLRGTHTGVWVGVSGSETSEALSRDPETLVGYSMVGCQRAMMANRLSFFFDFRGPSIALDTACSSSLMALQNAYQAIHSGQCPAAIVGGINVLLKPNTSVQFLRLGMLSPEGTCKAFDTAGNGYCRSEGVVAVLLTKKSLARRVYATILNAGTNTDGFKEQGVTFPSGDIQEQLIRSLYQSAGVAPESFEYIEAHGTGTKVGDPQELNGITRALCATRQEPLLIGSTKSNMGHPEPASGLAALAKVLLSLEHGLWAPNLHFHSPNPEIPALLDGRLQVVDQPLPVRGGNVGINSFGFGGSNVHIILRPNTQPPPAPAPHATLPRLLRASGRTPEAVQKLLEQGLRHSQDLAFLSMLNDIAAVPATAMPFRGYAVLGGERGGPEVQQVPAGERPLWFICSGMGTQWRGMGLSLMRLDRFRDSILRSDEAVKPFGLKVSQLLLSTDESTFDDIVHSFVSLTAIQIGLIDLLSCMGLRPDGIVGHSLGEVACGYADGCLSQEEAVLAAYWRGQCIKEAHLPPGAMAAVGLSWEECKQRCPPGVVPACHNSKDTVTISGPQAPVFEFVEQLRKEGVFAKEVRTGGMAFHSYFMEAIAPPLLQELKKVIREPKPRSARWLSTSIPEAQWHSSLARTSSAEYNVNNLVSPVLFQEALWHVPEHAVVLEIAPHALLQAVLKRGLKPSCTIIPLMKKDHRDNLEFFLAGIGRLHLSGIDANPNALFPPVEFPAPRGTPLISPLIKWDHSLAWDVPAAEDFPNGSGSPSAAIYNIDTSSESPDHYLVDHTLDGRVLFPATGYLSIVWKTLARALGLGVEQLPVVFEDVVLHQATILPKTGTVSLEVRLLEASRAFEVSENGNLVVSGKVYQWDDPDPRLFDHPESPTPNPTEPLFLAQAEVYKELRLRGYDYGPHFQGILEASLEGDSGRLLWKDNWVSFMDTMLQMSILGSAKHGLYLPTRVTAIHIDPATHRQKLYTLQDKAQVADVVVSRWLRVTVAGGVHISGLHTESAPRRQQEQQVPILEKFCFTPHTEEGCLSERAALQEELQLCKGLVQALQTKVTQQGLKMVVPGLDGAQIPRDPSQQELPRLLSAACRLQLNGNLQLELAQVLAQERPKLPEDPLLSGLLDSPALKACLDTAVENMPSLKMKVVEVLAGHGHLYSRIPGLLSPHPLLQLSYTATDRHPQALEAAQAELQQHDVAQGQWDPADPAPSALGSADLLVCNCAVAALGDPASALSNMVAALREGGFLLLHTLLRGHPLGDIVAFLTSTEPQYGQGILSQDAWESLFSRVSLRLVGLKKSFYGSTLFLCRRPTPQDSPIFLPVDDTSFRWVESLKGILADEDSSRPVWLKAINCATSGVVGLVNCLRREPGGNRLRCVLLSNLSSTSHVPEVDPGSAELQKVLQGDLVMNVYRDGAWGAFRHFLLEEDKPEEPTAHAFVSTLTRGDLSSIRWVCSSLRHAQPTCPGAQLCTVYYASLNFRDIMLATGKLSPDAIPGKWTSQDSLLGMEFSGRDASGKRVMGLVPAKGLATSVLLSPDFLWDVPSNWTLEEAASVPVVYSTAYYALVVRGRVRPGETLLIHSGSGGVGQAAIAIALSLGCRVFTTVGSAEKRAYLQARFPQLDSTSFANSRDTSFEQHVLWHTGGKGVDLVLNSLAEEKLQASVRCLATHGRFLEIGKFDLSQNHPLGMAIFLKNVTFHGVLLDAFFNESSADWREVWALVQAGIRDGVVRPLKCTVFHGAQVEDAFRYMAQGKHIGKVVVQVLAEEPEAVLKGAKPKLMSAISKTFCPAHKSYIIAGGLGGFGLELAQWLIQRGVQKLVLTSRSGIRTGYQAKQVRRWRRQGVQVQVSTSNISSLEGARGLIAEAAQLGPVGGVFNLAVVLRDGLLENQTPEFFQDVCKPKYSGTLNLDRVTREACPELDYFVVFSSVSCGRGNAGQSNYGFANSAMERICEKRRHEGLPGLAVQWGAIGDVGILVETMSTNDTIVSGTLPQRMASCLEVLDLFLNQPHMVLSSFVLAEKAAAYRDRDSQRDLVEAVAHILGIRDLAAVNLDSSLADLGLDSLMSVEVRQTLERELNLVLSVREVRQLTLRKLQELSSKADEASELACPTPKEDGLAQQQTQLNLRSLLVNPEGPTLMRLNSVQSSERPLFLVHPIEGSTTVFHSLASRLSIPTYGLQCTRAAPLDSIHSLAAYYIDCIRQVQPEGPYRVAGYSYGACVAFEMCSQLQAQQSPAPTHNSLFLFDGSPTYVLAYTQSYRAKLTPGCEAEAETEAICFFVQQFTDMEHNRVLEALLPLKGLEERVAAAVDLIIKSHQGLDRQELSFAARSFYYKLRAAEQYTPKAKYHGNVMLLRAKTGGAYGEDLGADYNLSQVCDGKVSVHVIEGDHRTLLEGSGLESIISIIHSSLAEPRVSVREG
MPTP inh: permeability transition pore inhibition | isolated mouse mitochondria, Ca2+ swelling absorbance, 30 min | inhibition, % at 10 µM | 1.4% of 360,000 active | AID 602449;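 active = inhibition of 50% or more, scaled per plate between neutral and stimulator controls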;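 also: 0% = DMSO wells given calcium and 100% = 1 mM EGTA wells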
NR3A LBD binder: NR3A (human) ligand-binding domain modulation. 2.5% of 340,000 active. Tm shift relative to glycine control, % at 25 µM. NR3A LBD differential scanning fluorimetry, Tm shift; 0% = protein alone, 100% = glycine-bound protein. AID 1259313;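 active = melting temperature shift of at least 10% of the positive control shift, at one fixed dose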
* marks the source's active call; other numbers are inactive results; i = inactive; u = inconclusive; x = not tested or not shown; + = active, no number.

SMILES	rCAG RNA binder	Myeloid diff 2	FAS-TE inh	MPTP inh	NR3A LBD binder
CCOCCc1nnc(NC(=O)C(CC)c2ccccc2)s1 (stereo not given)	-1	i	-7	-2	-2
Cc1ccc(OCC(=O)Nc2nnc(S(=O)(=O)N3CCCCCC3)s2)cc1	18	i	4	2	0
O=C(NCc1cccs1)C1C2C=CC3(CN(Cc4ccccc4)C(=O)C13)O2 (stereo not given)	3	x	x	x	x
CCCCCCSc1nc(O)c(C2OC(=O)c3c2ccc(OC)c3OC)c(=O)n1-c1ccccc1 (stereo not given)	15	i	-1	2	0
O=[N+]([O-])c1ccc(-c2ccc(/C=N/Nc3nc(NCc4ccccc4)nc(N4CCOCC4)n3)o2)cc1	11	+	35	2	11*
CCCCNC(=S)N(C)/N=C/c1ccc(F)cc1	-5	i	31	2	-7
CCCCCCCCN1C(=O)[C@@H](CC(=O)NCc2ccc(OC)c(OC)c2)C[C@@]2(C(=O)OC)C1=C[C@H](C(C)C)O[C@@H]2C1CC1	7	x	x	x	x
CCCN(C(=O)COC(=O)CNC(=O)c1ccc2ccccc2c1)c1c(N)n(Cc2ccccc2)c(=O)[nH]c1=O	7	i	-4	0	21*
Cn1nc(C(C)(C)C)cc1C(=O)N1CCCC(C)(C(=O)NS(=O)(=O)C2CC2)C1 (stereo not given)	3	i	-11	0	x
CCCn1c(=O)c(C(=O)Nc2ccccc2N)c(O)c2ccccc21	2	i	5	2	x
CC(C)CN1C(=O)C[C@]2(C(=O)N(C)c3ccc(NS(=O)(=O)C4CCCCC4)cc32)C1c1ccccc1 (stereo not given in full)	4	x	x	x	x
CCN1/C(=C/C=C2/SC(=Nc3cccc4ncccc34)N(C)C2=O)Sc2ccccc21	0	+	-21	2	-1
CSCCC(NS(=O)(=O)c1ccccc1F)C(=O)OCc1ccccc1Cl (stereo not given)	-3	i	22	3	20*
CC1CCN(CCC(=O)Nc2ccc(F)c(F)c2)CC1	5	i	-5	2	-1
O=C(Nc1ccc(Br)cc1)c1ccc(N2C(=O)C3CC=C(Cl)CC3C2=O)cc1 (stereo not given)	13	i	-3	-1	26*
COc1ccc2c(c1)CN(C)S(=O)(=O)c1ccccc1-2	0	i	-3	1	13*
O=C(NCc1cccnc1)C1C2C=CC(C2)C1C(=O)Nc1cccc(C(F)(F)F)c1 (stereo not given)	-1	i	-5	0	x
COC(=O)C1=C(C)N(Cc2ccc(C(F)(F)F)cc2)C(=NCc2ccccc2)NC1c1ccccc1 (stereo not given)	7	x	x	x	x
CCOC(=O)CNC(=O)CSc1nnc(-c2ccccc2)n1CC	-1	x	x	x	x
O=C(Cn1nnc(-c2ccccc2NC(=O)c2ccco2)n1)Nc1ccccc1	x	x	-1	-2	3
COC(=O)[C@]12C[C@H](CC(=O)N3CCN(C(=O)c4ccco4)CC3)C(=O)N(CCC3=CCCCC3)C1=C[C@H](C(C)(C)C)O[C@@H]2C	2	x	x	x	x
CCOc1ccccc1C(=O)N/N=C/c1c[nH]c2ccccc12	2	i	-3	-1	4
C#CCOCCOCCOCCNc1nc(N2CCN(C(=O)CCCCCCCCCCNC(=O)[C@H](CCCCN)n3cc(C[C@@H](C)CC)nn3)CC2)nc(N2CCN(C(=O)CCCCCCCCCCNC(=O)[C@H](CCCCN)n3cc(C[C@@H](C)CC)nn3)CC2)n1	x	+	-141	-3	19*
CC1(C)CC1C(=O)Nc1ccc([N+](=O)[O-])cc1Br (stereo not given)	2	i	2	2	12*
Cc1cc(C)cc(C(=O)N(Cc2ccco2)c2c(N)n(Cc3ccccc3)c(=O)[nH]c2=O)c1	1	i	-8	-1	0
SMILES	rCAG RNA binder	Myeloid diff 2	FAS-TE inh	MPTP inh	NR3A LBD binder
CCC(=O)Nc1ccc(S(=O)(=O)Nc2cc(C)on2)cc1	-1	i	-7	0	-4
Oc1ccccc1Nc1nc(-c2ccccc2O)nc2ccccc12	28	i	-6	6	28*
Cc1ccn2cc(-c3ccc(NC(=O)c4ccco4)cc3)nc2c1	-1	i	2	-1	29*
S=c1[nH]nc(-c2n[nH]c3c2CCC3)n1N=Cc1c[nH]c2ccccc12	13	x	x	x	x
COC(=O)[C@]12C[C@H](CC(=O)NCc3ccc(OC)c(OC)c3)C(=O)N(Cc3cccc4ccccc34)C1=C[C@H](C(C)(C)C)O[C@@H]2C	4	x	x	x	x
O=Cc1ccc(-c2cccs2)s1	0	x	-1	-1	-1
CCCCOc1ccc(-c2nnn(CC(=O)NCCc3c[nH]c4ccccc34)n2)cc1	5	i	2	4	17*
S=C(NCCSCc1ccc(Cl)c(Cl)c1)Nc1ccccc1	-2	i	30	39	22*
COc1cccc(CN(C(=O)Cc2c[nH]c3ccccc23)C(C(=O)NC2CCCCC2)c2ccc(C)o2)c1 (stereo not given)	5	i	28	2	23*
COc1cccc2cc(C(=O)N3CC(C)OC(C)C3)c(=O)oc12 (stereo not given)	-3	i	-5	1	-1
CCC(=O)Nc1ccc(NC(=O)/C=C/c2ccc(Cl)cc2)cc1	3	i	-5	0	20*
Cc1cc(C)c(S(=O)(=O)N2CCOC2CNC(=O)C(=O)NCCCN2CCOCC2)c(C)c1 (stereo not given)	-5	i	-5	0	0
C#CCNC(=O)C[C@H]1C[C@@]2(C(=O)OC)C(=C[C@H](C(C)C)O[C@@H]2C2CC2)N(Cc2ccccc2)C1=O	-1	x	x	x	x
Cc1noc(NS(=O)(=O)c2ccc(NC(=O)c3ccoc3C)cc2)c1C	16	i	-12	-1	0
CN(Cc1cn(CC2CCCCC2)nn1)S(=O)(=O)c1ccccc1Br	1	x	x	x	x
COc1ccc(S(=O)(=O)N2CCOCC2)cc1NC(=O)COc1ccc(C)cc1	9	i	6	1	18*
COCc1nc(-c2ccc(-c3ccccc3)nc2OC)no1	-1	i	5	1	-2
Nc1nonc1-n1nnc(C(=O)N/N=C/c2ccc(OCc3ccccc3)cc2)c1COc1ccc(F)cc1	6	i	4	1	19*
N#Cc1c(C(F)(F)F)cc(-c2ccccc2)nc1SCc1nc(N)nc(N2CCOCC2)n1	3	+	-19	-2	16*
COC(=O)[C@@]12C[C@@H](CC(=O)NCc3cccc(C(F)(F)F)c3)C(=O)N(CCc3ccc(OC)c(OC)c3)C1=CCC(C)(C)C2	0	i	x	-2	x
O=C1NN(c2ccccc2)C(=O)/C1=C\c1cccn1-c1ccc(Cl)c([N+](=O)[O-])c1	26	+	-4	0	-1
Cc1ccc(NC(=O)CSc2ccc(C(N)=O)cc2[N+](=O)[O-])cc1	11	i	-10	0	25*
COc1cccc(C(=O)/C=C/Nc2cccc(O)c2)c1	x	i	-4	0	13*
CC(=O)COc1ccc2c(c1C)O/C(=C\c1ccco1)C2=O	25	+	-2	2	-1
COCCCNC(=O)CCCn1c(=O)c2ccccc2n(CC(=O)Nc2c(C)cc(C)cc2C)c1=O	-2	+	-11	3	2
O=C(O)c1ccccc1-c1ccccc1C(=O)NNc1ccccc1	1	i	-8	1	14*
COc1ccc(C2CC(c3ccccc3)n3nnnc3N2)cc1 (stereo not given)	1	i	-5	-1	411*

High-throughput results deposited in PubChem BioAssay by several laboratories.
